Cell number and H1.0 immunofluorescence intensity data for 20 compounds are collected here from the supplement of paper PMC7156485.

± gives the standard deviation of the averaged measurements.

What all share (conditions): concentration: 10 µM; 24 h
Experiment [1] deals with HCC1569. The experiment is described as follows: cell number relative to DMSO (% of DMSO); higher = more cells (less growth inhibition / toxicity). The method, boiled down:
(§1)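 HCC1569 and TDF cells (800 per well, 384-well plates, RPMI with 10% FBS) were treated with compounds at 10 µM for 24 h at 37 °C, in triplicate. Cells were fixed in 3.7% formaldehyde and stained with a rabbit anti-H1.0 antibody, an AlexaFluor 647 secondary and DAPI; six fields per well were imaged at ×10. H1.0 nuclear intensity or cell number is expressed as percent of the plate DMSO control, taking the median of replicates. HCC1569 values were smoothed for positional effects.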

Experiment [2] deals with TDF. The experiment is described as above. The method in brief: as §1
Experiment [3] relates to TDF. In words: H1.0 immunofluorescence intensity relative to DMSO (% of DMSO); higher = stronger H1.0 induction, active = 120 or more. The method in brief:
as §1

Experiment [4] deals with HCC1569. In words: H1.0 immunofluorescence intensity relative to DMSO (% of DMSO); higher = stronger H1.0 induction, active = 140 or more. The method, boiled down: as §1
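Throughout, for H1.0 immunofluorescence intensity relative to DMSO: TDF is a line of transformed human dermal fibroblasts of mesenchymal origin.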
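Throughout, for cell number relative to DMSO: TDF denotes transformed human dermal fibroblasts of mesenchymal origin.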

Turning to `O=C1c2ccccc2-c2n[nH]c3cccc1c23`, the cell number was 93.2 in the experiment on HCC1569 [1] and 107 with TDF [2]. Moreover, the H1.0 immunofluorescence intensity was 92 (inactive) in the experiment on TDF [3] and 138 (inactive) in the experiment with HCC1569 [4].
Turning to `NC(N)=Nc1nc(CSCCC(N)=NS(N)(=O)=O)cs1`, the cell number was found to be 103 with HCC1569 [1] and 110 in the experiment with TDF [2]. In addition, the values for the H1.0 immunofluorescence intensity in the experiment with TDF [3] and with HCC1569 [4] were 91.1 (inactive) and 108 (inactive), respectively.
The matching figures for `CCN(NO)C1=CC(=O)C(=O)C=C1` [ET-3,4-dephostatin]: 79.5, 97.7, 94.7 (inactive) and 151 (active).
In the same order, the values of `COc1cc(O)c2c(c1)oc(=O)c1c3cc(O)c(O)cc3oc21` [Wedelolactone] are 91.7, 74.8, 101 (inactive) and 91.6 (inactive).
As for `CC(C)CN(CC(O)C(Cc1ccccc1)NC(=O)OC1CCOC1)S(=O)(=O)c1ccc(N)cc1` (stereo not given) [Amprenavir], the results for the cell number in the experiment on HCC1569 [1] and in the experiment with TDF [2] were 103 and 101, respectively. In addition, the H1.0 immunofluorescence intensity in the experiment with TDF [3] is 100 (inactive); with HCC1569 [4], 108 (inactive).
Consider `CN1CCN2c3ccccc3Cc3ccccc3C2C1.Cl` (stereo not given) [Mianserin hydrochloride], for which the cell number in the experiment with HCC1569 [1] turned out to be 105; with TDF [2] it was 101. The H1.0 immunofluorescence intensity with TDF [3] is 95.5 (inactive); in the experiment with HCC1569 [4], 98.4 (inactive).
Turning to `Clc1ccc(CCC(Cn2ccnc2)Sc2c(Cl)cccc2Cl)cc1.O=[N+]([O-])O` (stereo not given) [Butoconazole nitrate], the figures for the cell number in the experiment on HCC1569 [1] and in the experiment on TDF [2] were 98.1 and 99.7, respectively. Also, the H1.0 immunofluorescence intensity was 93 (inactive) in the experiment with TDF [3] and 115 (inactive) with HCC1569 [4].
Regarding `CCC(=C(c1ccccc1)c1ccc(OCCN(C)C)cc1)c1ccccc1.O=C(O)CC(O)(CC(=O)O)C(=O)O` [Tamoxifen citrate], the figures for the cell number in the experiment with HCC1569 [1] and in the experiment with TDF [2] were 85.2 and 95.2, respectively. In addition, the figures for the H1.0 immunofluorescence intensity in the experiment on TDF [3] and with HCC1569 [4] were 115 (inactive) and 146 (active), respectively.
The matching figures for `CN1CCCC1CCOC(C)(c1ccccc1)c1ccc(Cl)cc1` (stereo not given) [Clemastine]: 99.4, 97.3, 102 (inactive) and 112 (inactive).
For `O=c1[nH]cc(F)c(=O)[nH]1` [5-Fluorouracil], the results for the cell number in the experiment on HCC1569 [1] and in the experiment on TDF [2] were 81.345 ± 0.068 and 92.4 ± 4.8, respectively. In addition, the H1.0 immunofluorescence intensity is 97.7 (inactive) with TDF [3] and 94.5 (inactive) with HCC1569 [4].
The matching figures for `NC(=S)c1ccc[n+](C2OC(COP(=O)([O-])OP(=O)(O)OCC3OC(n4cnc5c(N)ncnc54)C(OP(=O)([O-])O)C3O)C(O)C2O)c1.[Na+]` (stereo not given) [Thio-NADP sodium]: 94.1, 100, 91.7 (inactive) and 104 (inactive).
Consider `O=C(O)c1cc(N(Cc2ccccc2O)Cc2ccccc2O)ccc1O` [Lavendustin B], for which the cell number worked out at 102 in the experiment with HCC1569 [1] and 95.2 in the experiment with TDF [2]. The H1.0 immunofluorescence intensity was 94.5 (inactive) in the experiment with TDF [3] and 93.1 (inactive) in the experiment with HCC1569 [4].
In the same order, the values of `CC1(NC2=NS(=O)(=O)c3sc(Cl)cc3N2)CC1` are 101, 90.6, 96.1 (inactive) and 94.7 (inactive).
The matching figures for `Cl.Cl.c1cnc(N2CCN(Cc3ccc4c(c3)OCO4)CC2)nc1` [Piribedil.2HCl]: 100, 98.2, 92 (inactive) and 107 (inactive).
In the same order, the values of `COc1cc(CCC(C)=O)ccc1O` [Vannilylacetone] are 105, 90.8, 95.6 (inactive) and 93.5 (inactive).
`CCCCS(=O)(=O)N[C@@H](Cc1ccc(OCCCCC2CCNCC2)cc1)C(=O)O.Cl.O`: the cell number in the experiment with HCC1569 [1] stood at 99.8; in the experiment on TDF [2], 102. Further, the H1.0 immunofluorescence intensity with TDF [3] is 97.7 (inactive); with HCC1569 [4], 104 (inactive).
`NC1CONC1=O` (racemic) [DL-Cycloserine]: the figures for the cell number in the experiment on HCC1569 [1] and in the experiment on TDF [2] were 101 and 96.8, respectively. The H1.0 immunofluorescence intensity in the experiment on TDF [3] was 92 (inactive); with HCC1569 [4], 92.3 (inactive).
`N[C@@H](COP(=O)(O)O)C(=O)O` [O-Phospho-L-serine]: the cell number worked out at 99.1 in the experiment with HCC1569 [1] and 101 in the experiment with TDF [2]. For the same compound, the figures for the H1.0 immunofluorescence intensity in the experiment with TDF [3] and in the experiment on HCC1569 [4] were 94.9 (inactive) and 96.7 (inactive), respectively.
The matching figures for `COCCOC(=O)C1=C(C)NC(C)=C(C(=O)OCC=Cc2ccccc2)C1c1cccc([N+](=O)[O-])c1` (stereo not given) [Cilnidipine]: 104, 108, 90.2 (inactive) and 111 (inactive).
The matching figures for `O=c1onc2cnc3ccccc3n12`: 101, 97.5, 103 (inactive) and 106 (inactive).
